From PubChem BioAssay (NCATS)
Records with an inconclusive call do not appear. Calls of active or inactive are those of the source. Calls follow the shape of the dose curve; as a rule, active = well fitted curve in the direction sought with a large enough effect; inconclusive = small, poorly fitted or top-dose-only effect, or another doubt; inactive = no such curve, though single readings can be large; an effect the other way counts as inactive or inconclusive.

Columns and labels:
[1] = Quantitative High-Throughput drug screen in 47 multiple myeloma cell lines against the NCATS MIPE library collection: JIM3_ECACC cell viability assay (AID 1918963; also: nearly all actives have a fitted effect of over 35% in size)
Outline: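 qHTS of the MIPE 4.0 collection: 500 myeloma cells/well, 48 h drug exposure at 37C in 5% CO2, then CellTiter-Glo for 5 min at room temperature before luminescence reading.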

[2] = Quantitative High-Throughput drug screen in 47 multiple myeloma cell lines against the NCATS MIPE library collection: JIM1_ECACC cell viability assay (AID 1918964)
Outline: (§1)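 CellTiter-Glo ATP luminescence gave viability after 48 h compound treatment at 37C of 500 multiple myeloma cells per well. Normalisation used DMSO-only wells as 100% and media-only wells as 0% viability; primary qHTS of approved and investigational drugs.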

[3] = Quantitative High-Throughput drug screen in 47 multiple myeloma cell lines against the NCATS MIPE library collection: H1112_PLB cell viability assay (AID 1918967; also: nearly all actives have a fitted effect of over 30% in size)
Outline: as §1

[4] = Quantitative High-Throughput drug screen in 47 multiple myeloma cell lines against the NCATS MIPE library collection: Karpas25_ECACC cell viability assay (AID 1918968; also: nearly all actives have a fitted effect of over 35% in size)
Outline: as §1

[5] = Quantitative High-Throughput drug screen in 47 multiple myeloma cell lines against the NCATS MIPE library collection: KMS27_JCRB cell viability assay (AID 1918970); also: nearly all actives have a fitted effect of over 30% in size
Outline: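 Myeloma cells (500 per well) were exposed to MIPE 4.0 compounds for 48 h at 37 °C, 5% CO2; viability was read as ATP luminescence with CellTiter-Glo, normalized to DMSO-only (100%) and media-only (0%) wells.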

[6] = Quantitative High-Throughput drug screen in 47 multiple myeloma cell lines against the NCATS MIPE library collection: KMS12BM_JCRB cell viability assay (AID 1918971); also: nearly all actives have a fitted effect of over 35% in size
Outline: (§2)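 Myeloma cell lines, 500 cells per well, exposed to MIPE 4.0 library compounds for 48 h at 37C, 5% CO2. Viability from ATP by CellTiter-Glo luminescence; normalised to DMSO (100%) and media-only (0%) wells.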

[7] = Quantitative High-Throughput drug screen in 47 multiple myeloma cell lines against the NCATS MIPE library collection: KMS12PE_JCRB cell viability assay (AID 1918972); also: nearly all actives have a fitted effect of over 30% in size
Outline: (§3)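 Luminescent ATP measurement with CellTiter-Glo gives viability, scaled between DMSO-only wells (100%) and media-only wells (0%). Cells, 500 per well, faced library compounds for 48 hours at 37C.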

[8] = Quantitative High-Throughput drug screen in 47 multiple myeloma cell lines against the NCATS MIPE library collection: MOLP8_DSMZ cell viability assay (AID 1918977); also: nearly all actives have a fitted effect of over 45% in size
Outline: (§4)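 qHTS format: cells plated (500/well), pin-dosed with MIPE 4.0 compounds, kept 48 h at 37 °C. Readout was CellTiter-Glo luminescence, median RLU.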

[9] = Quantitative High-Throughput drug screen in 47 multiple myeloma cell lines against the NCATS MIPE library collection: OCIMY1_PLB cell viability assay (AID 1918979); also: nearly all actives have a fitted effect of over 35% in size
Outline: as §4

[10] = Quantitative High-Throughput drug screen in 47 multiple myeloma cell lines against the NCATS MIPE library collection: LP1_DSMZ cell viability assay (AID 1918982); also: nearly all actives have a fitted effect of over 35% in size
Outline: as §4

[11] = Quantitative High-Throughput drug screen in 47 multiple myeloma cell lines against the NCATS MIPE library collection: INA6_PLB cell viability assay (AID 1918965; also: nearly all actives have a fitted effect of over 55% in size)
Outline: as §3

[12] = Quantitative High-Throughput drug screen in 47 multiple myeloma cell lines against the NCATS MIPE library collection: KMS20_JCRB cell viability assay (AID 1918973); also: nearly all actives have a fitted effect of over 45% in size
Outline: as §1

[13] = Quantitative High-Throughput drug screen in 47 multiple myeloma cell lines against the NCATS MIPE library collection: KMS26_JCRB cell viability assay (AID 1918975); also: nearly all actives have a fitted effect of over 45% in size
Outline: as §2

[14] = Quantitative High-Throughput drug screen in 47 multiple myeloma cell lines against the NCATS MIPE library collection: NCIH929_DSMZ cell viability assay (AID 1918978); also: nearly all actives have a fitted effect of over 35% in size
Outline: as §4

[15] = Quantitative High-Throughput drug screen in 47 multiple myeloma cell lines against the NCATS MIPE library collection: MM1S_ATCC cell viability assay (AID 1918980); also: nearly all actives have a fitted effect of over 45% in size
Outline: as §4

[16] = Quantitative High-Throughput drug screen in 47 multiple myeloma cell lines against the NCATS MIPE library collection: MM1R_ATCC cell viability assay (AID 1918981); also: nearly all actives have a fitted effect of over 35% in size
Outline: as §4

[17] = Quantitative High-Throughput drug screen in 47 multiple myeloma cell lines against the NCATS MIPE library collection: JJN3_DSMZ cell viability assay (AID 1918966; also: nearly all actives have a fitted effect of over 50% in size)
Outline: as §1

[18] = Quantitative High-Throughput drug screen in 47 multiple myeloma cell lines against the NCATS MIPE library collection: KMS21BM_JCRB cell viability assay (AID 1918974); settings: ATP luminescence, 48 h; viability: at 45.8 µM (top of the series)
Outline: as §1

[19] = Quantitative High-Throughput drug screen in 47 multiple myeloma cell lines against the NCATS MIPE library collection: MMM1_PLB cell viability assay (AID 1918976); also: nearly all actives have a fitted effect of over 35% in size
Outline: as §4

Measured: Potency
Potency is read from the fitted curve at half-maximal effect.

CCc1cc(C(N)=S)ccn1
inactive: [1] | [2] | [3] | [4] | [5] | [6] | [7] | [8] | [9] | [10]

CC(C)(C)NC(=O)[C@H]1CC[C@H]2[C@@H]3CC[C@H]4NC(=O)C=C[C@]4(C)[C@H]3CC[C@]12C
active: [1] 4.18 µM | [11] 0.833 µM | [4] 0.662 µM | [7] 20.9 µM | [12] 3.32 µM | [13] 2.96 µM | [14] 0.296 µM | [15] 0.264 µM | [16] 1.32 µM
inactive: [2] | [6] | [9]

CCN(C)C(=O)Oc1cccc([C@H](C)N(C)C)c1
inactive: [1] | [2] | [11] | [3] | [4] | [7] | [8] | [14] | [9] | [15]

COc1ccc2c(c1)c(CC(=O)OCC(=O)O)c(C)n2C(=O)c1ccc(Cl)cc1
inactive: [1] | [2] | [11] | [17] | [3] | [6] | [8] | [14] | [9] | [10]

COC(=O)Nc1nc2ccc(Sc3ccccc3)cc2[nH]1
active: [1] 0.833 µM | [2] 0.833 µM | [11] 0.743 µM | [17] 10.5 µM | [6] 2.35 µM | [7] 0.833 µM | [18] 0.59 µM | [13] 18.7 µM | [8] 13.2 µM | [14] 8.33 µM | [9] 3.32 µM | [15] 2.09 µM | [16] 4.18 µM | [10] 2.35 µM

CCCCc1oc2ccc(NS(C)(=O)=O)cc2c1C(=O)c1ccc(OCCCN(CCCC)CCCC)cc1
active: [1] 18.7 µM | [2] 10.5 µM | [11] 9.35 µM | [17] 14.8 µM | [5] 14.8 µM | [6] 14.8 µM | [7] 9.35 µM | [12] 9.35 µM | [13] 14.8 µM | [8] 16.6 µM | [14] 18.7 µM | [9] 20.9 µM | [15] 20.9 µM | [16] 14.8 µM | [10] 16.6 µM

CCCc1nc(C)c2c(=O)[nH]c(-c3cc(S(=O)(=O)N4CCN(CC)CC4)ccc3OCC)nn12
active: [1] 9.35 µM | [2] 5.26 µM | [11] 4.18 µM | [17] 4.18 µM | [3] 10.5 µM | [5] 4.69 µM | [6] 5.26 µM | [12] 11.8 µM | [18] 3.72 µM | [13] 4.69 µM | [19] 6.62 µM | [8] 5.26 µM | [14] 3.72 µM | [9] 4.69 µM | [15] 4.69 µM | [16] 4.18 µM | [10] 4.69 µM

CC1(C)[C@H](C(=O)O)N2C(=O)C[C@H]2S1(=O)=O
active: [15] 26.4 µM | [10] 0.0012 µM
inactive: [1] | [2] | [11] | [3] | [6] | [7] | [13] | [14]

CC(C)(C)C(=O)OCOP(=O)(COCCn1cnc2c(N)ncnc21)OCOC(=O)C(C)(C)C
active: [1] 2.64 µM | [2] 2.64 µM | [11] 0.743 µM | [17] 0.526 µM | [4] 1.66 µM | [5] 0.469 µM | [6] 0.935 µM | [12] 2.64 µM | [13] 6.62 µM | [14] 0.209 µM | [9] 11.8 µM | [15] 2.09 µM | [16] 0.332 µM | [10] 16.6 µM
